Experimental data as given in PubChem BioAssay (Tox21).
Records with an inconclusive call do not appear. A call without a number means that no potency is given here. More than one record can exist for a structure, and the calls need not agree. Activity calls are given as the source filed them. Calls come from the whole dose curve.

Test: p53 small molecule agonists, cell-based qHTS assay with human liver microsomes: qHTS cell viability counter screen (AID 1963579); note: nearly all actives have a fitted effect of over 45% in size
Conditions: p53RE-bla HCT-116 viability, ATP luminescence, 16 h, HLM; series mostly up to 66 µM
From the text: National Center for Advancing Translational Sciences [NCATS]
Division of Preclinical Innovation [DPI]
U.S. Environmental Protection Agency [EPA]
National Institutes of Environmental Health Sciences [NIEHS]
National Toxicology Program [NTP]
U.S. Food and Drug Administration [FDA]
p53, a tumor suppressor protein, is activated following cellular insult, including DNA damage and other cellular stresses. The activation of p53 regulates cell fate by inducing DNA repair, cell cycle arrest, apoptosis, or cellular senescence. The activation of p53, therefore, is a good indicator of DNA damage and other cellular stresses. […] The activation of the reporter gene under culture conditions can be detected by fluorescence intensity. This cell line was used to screen the Tox21 10K compound library in the condition of presence of human liver microsomes and to identify agonists that activate the p53 signaling pathway after in vitro metabolic activation (Ooka et al., Archive of Toxicology 96:1975-1987, 2022).
Tox21 Assay Protocol Summary:
The p53RE-bla cells were dispensed at 4,000cells/3ul/well in 1536-well black-clear bottom plates. After the assay plates were incubated at 37 C, 5% CO2 incubator for 5 hours, 23 nL of compounds dissolved in DMSO, positive controls or DMSO only was transferred to the assay plate. Following compound addition, 3 uL of human liver microsomes (XenoTech, Kansas City, KS) at final concentration of 0.5 mg/mL and 1uL of B-Nicotinamide adenine dinucleotide 2'-phosphate (NADPH) at final concentration of 0.5 mg/mL were transferred to the assay plate. The plates were incubated at 37 C for 16 hours. 1 uL of LiveBLAzer detection mixture was added to each well and the plates were incubated at room temperature in the dark for 2 h. Fluorescence intensity at 460 and 530 nm emission and 405 nm excitation were measured by an Envision plate reader. For cell viability readout that measures cytotoxicity, 4 ul/well of CellTiter-Glo reagent was added into the assay plates using a Flying Reagent Dispenser. After 30 min incubation at room temperature, the luminescence intensity in the plates was measured using a ViewLux plate reader.
Potency is the fitted concentration of half-maximal effect.

Row | SMILES | Potency | activity change, negative = cytotoxicity
1 | CN(CC1(C)CCCO1)S(=O)(=O)c1ccc(Cl)c(S(N)(=O)=O)c1 (stereo not given) | inactive | 
2 | CC1=CCC(C(C)C)=CC1 | inactive | 
3 | CCCCCCCCCCC | inactive | 
4 | CC(C)CCCC(C)N (stereo not given) | inactive | 
5 | C=C(c1ccc(C(=O)O)cc1)c1cc2c(cc1C)C(C)(C)CCC2(C)C | 20.4 µM (active) and inactive | 
6 | CC(C)c1ccc(C=O)cc1 | inactive | 
7 | COc1nc(C)nc(NC(=O)NS(=O)(=O)c2ccccc2OCCCl)n1 | inactive | 
8 | CCOC(=O)c1ccc(N)cc1 | inactive | 
9 | NS(=O)(=O)c1ccccc1OC(F)(F)F | inactive | 
10 | O=C(O)/C=C/c1cnc[nH]1 | inactive | 
11 | CCN1CCc2nc(N)oc2CC1 | inactive | 
12 | OC1CCCCCCCCCCC1 | inactive | 
13 | OCCCCCCCl | inactive | 
14 | CC/C=C\CCOC(=O)CCCCC | inactive | 
15 | CC(C)(C)c1ccc(S)cc1 | inactive | 
16 | C=C(CC)C(=O)c1ccc(OCC(=O)O)c(Cl)c1Cl | inactive | 
17 | CCCCCCCCCCCC[N+](C)(C)CCCS(=O)(=O)[O-] | inactive | 
18 | C[Si](C)(C)Cl | inactive | 
19 | COCc1ccc(COC)cc1 | inactive | 
20 | Nc1ccc2cc3ccccc3cc2c1 | inactive | 

Row | SMILES | Potency | activity change, negative = cytotoxicity
21 | O=C(NCN1CCOCC1)c1cnccn1 | inactive | 
22 | Cn1cc(S(C)=O)c(=O)c2ccc(F)cc21 (stereo not given) | inactive | 
23 | NCCN1CCNC1=O | inactive | 
24 | CC(=O)N(c1onc(C)c1C)S(=O)(=O)c1ccc(N)cc1 | inactive | 
25 | C/C(Cl)=C/CCl | inactive | 
26 | CCCCC(CC)COCCO (stereo not given) | inactive | 
27 | CCCCCCCCCCCCCCO | inactive | 
28 | O=C1NCCN1CCO | inactive | 
29 | CC(C)(C)CC(C)(C)c1ccc(Nc2ccc(C(C)(C)CC(C)(C)C)cc2)cc1 |  | -1.28% [at 5.99 µM] (inactive)
30 | CC(C)C(=O)OC(=O)C(C)C | inactive | 
31 | O=Cc1cc2ccccc2o1 | inactive | 
32 | CC1COc2ccccc2N1 (stereo not given) | inactive | 
33 | Cc1cccc(N)n1 | inactive | 
34 | NCCNCCO | inactive | 
35 | CCOC(=O)c1cc(=O)c2c(OCC(COc3cccc4oc(C(=O)OCC)cc(=O)c34)OC(=O)[C@@H](N)CCCCN)cccc2o1 | inactive | 
36 | CCCCCCCCCCCCC(=O)O | inactive | 
37 | C=CC(C)(CCC=C(C)C)OC(=O)CC (stereo not given) | inactive | 
38 | c1cnccn1 | inactive | 
39 | COc1ccc2nc(N)sc2c1 | inactive | 
40 | C=C(C)[C@@H]1CCC2=CC(=O)C[C@@H](C)[C@]2(C)C1 | inactive | 
